A selection: hits, their analogues and other compounds. The true share with any hit is near 7.3%.
FLuc modulator: counter-screen for miR-21 project: firefly luciferase inhibitors or activators | purified FLuc, Km substrates, luminescence inhibition | Potency, µM (highest dose often 57.5 µM), for the others: at the top dose activity change, negative = inhibition, most hits filed as inhibitors | 360,000 compounds, 6.9% hits;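 also: plate controls were vehicle for no effect and reference inhibitor for full effect; nearly all actives have a fitted effect of over 55% in size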
Target sequence (P08659 whole entry, looked up): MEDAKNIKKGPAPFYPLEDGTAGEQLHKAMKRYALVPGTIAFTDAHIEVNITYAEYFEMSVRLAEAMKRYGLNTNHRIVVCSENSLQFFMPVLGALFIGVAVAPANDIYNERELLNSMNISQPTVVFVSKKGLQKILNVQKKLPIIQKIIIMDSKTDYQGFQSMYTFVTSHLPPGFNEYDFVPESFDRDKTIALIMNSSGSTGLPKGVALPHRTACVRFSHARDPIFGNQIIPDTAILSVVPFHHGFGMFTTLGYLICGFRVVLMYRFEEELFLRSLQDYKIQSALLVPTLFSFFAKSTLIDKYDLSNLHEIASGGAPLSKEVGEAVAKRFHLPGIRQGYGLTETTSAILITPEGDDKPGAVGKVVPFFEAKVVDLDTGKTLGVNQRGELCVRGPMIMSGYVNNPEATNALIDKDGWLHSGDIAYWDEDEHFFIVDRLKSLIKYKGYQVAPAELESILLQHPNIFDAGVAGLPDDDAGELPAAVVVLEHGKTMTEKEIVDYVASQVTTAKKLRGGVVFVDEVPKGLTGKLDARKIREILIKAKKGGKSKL
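Biochemical qHTS of compounds, final roughly 60 µM downward over six points, against 10 nM purified firefly luciferase using Km concentrations of substrates (10 uM D-luciferin, 10 uM ATP) in Tris acetate pH 7.5 buffer; luminescence output.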
SMN2 splice up: enhancers of SMN2 splice variant expression. HEK293 SMN2-luciferase splicing reporter, luminescence, 30-36 h. Potency, µM (series often up to 46.1 µM), without a hit: at the top dose activity change, positive = activation, most hits filed as activators. 210,000 compounds, 2.8% hits; also: % of control where 0% means no effect; nearly all actives have a fitted effect of over 55% in size
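HEK293 cells carry an SMN2 minigene-luciferase reporter in which exon 7 inclusion puts luciferase in frame. Cells were seeded at 2000 cells/well, attached for 10-12 hours, then exposed to compounds for 30-36 hours at 37C before ONE-Glo luminescence.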
p53 reactivation: mutant p53 re-activation in reporter cells; Potency, µM (series often up to 92.2 µM), for the others: at the top dose activity change, positive = activation, hits mostly activators; H1299 p53-A138V BP100-luciferase reporter, luminescence, 24 h; 320,000 compounds, 0.063% hits; AID 504706; also: % of control where 0% means no effect; nearly all actives have a fitted effect of over 45% in size
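H1299 (p53-null), stable ts p53-A138V + BP100-Luc; 1000 cells/well, Opti-MEM/10% FBS; cpd 4 pt, 1:5; 24 h, 37 deg C, 5% CO2; detection reagent 10 min RT; luminescence.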
Rab9 prom act: activators of Rab9 promoter | Potency, µM (series often up to 9.22 µM), inactives show at the top dose activation, negative = inhibition, usual class: activators | Huh7 Rab9 promoter-luciferase reporter, luminescence, 24 h | 320,000 compounds, 2.8% hits; also: % of control where 0% means no effect; nearly all actives have a fitted effect of over 60% in size
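Huh7 reporter line, Rab9 promoter upstream of luciferase. Compound exposure 24 h at 37 °C in reduced-serum medium with 10% FBS. Read-out: luminescence.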
ELG1 genotoxic: genotoxicity induction in ELG1-luciferase HEK293T cells; HEK293T ELG1-luciferase reporter, luminescence, 16 h; 330,000 compounds, 1.3% hits; Potency, µM (top dose mostly 46 µM), for inactives: top-dose activity change, positive = activation, actives largely listed as activators; also: % of control where 0% means no effect; nearly all actives have a fitted effect of over 60% in size
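After overnight (16 hr) compound treatment at 37 °C, ELG1-luciferase HEK293T cells were lysed with ONE-Glo; luminescence quantified 30 min later at room temperature.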
NPC1 prom act: activators of NPC1 promoter | Huh7 NPC1 promoter luciferase reporter, 24 h | Potency, µM (series often up to 9.22 µM), for inactives: at the top dose activation, actives largely listed as activators | 320,000 compounds, 2.4% hits | AID 485313; also: % of control where 0% means no effect; nearly all actives have a fitted effect of over 60% in size
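Stably transfected Huh7 (NPC1 promoter→luciferase), 1500 cells/well in Opti-MEM + 10% FBS, 2 h settle, then compound 24 h at 37 °C. Luminescence after 10 min with Amplite reagent.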
* marks the source's active call; other numbers are inactive results; [ ] = remark or other dose. Calls follow the shape of the dose curve; as a rule, active = well fitted curve in the direction sought with a large enough effect; inconclusive = small, poorly fitted or top-dose-only effect, or another doubt; inactive = no such curve, though single readings can be large; an effect the other way counts as inactive or inconclusive. Potency is read from the fitted curve at half-maximal effect.

Screening C=CCSc1n[nH]c(-c2ccccc2)n1 returned FLuc modulator inconclusive, SMN2 splice up 16%, p53 reactivation 13%, Rab9 prom act 28%, ELG1 genotoxic inconclusive and NPC1 prom act 28%.
Screening Cc1cc(-n2c(C)nc3ccccc3c2=O)ccc1NC(=O)c1cccc([N+](=O)[O-])c1 returned FLuc modulator 0%.
`CCOC(=O)c1c(C)c(C(=O)NCc2cccnc2)c(C)n1C` gave FLuc modulator 0%, SMN2 splice up -11%, p53 reactivation 2%, Rab9 prom act 4%, ELG1 genotoxic -5% and NPC1 prom act 1%.
`Cc1cc(/C=N/NC(=O)c2ccccc2F)c(C)n1-c1ccccc1` gave FLuc modulator 2.1µM*, SMN2 splice up 13µM*, p53 reactivation inconclusive, Rab9 prom act 0.63µM*, ELG1 genotoxic inconclusive and NPC1 prom act 2.5µM*.
Screening COc1ccc(-c2csc(Nc3ccc(C)cn3)n2)cc1 returned FLuc modulator -5%, p53 reactivation -1%, Rab9 prom act -4%, ELG1 genotoxic 2% and NPC1 prom act -5%.
Screening Fc1cccc(C2NN=C(c3ccccc3)S2)c1 (stereo unspecified) returned FLuc modulator 1.1µM*, SMN2 splice up 11µM*, p53 reactivation inconclusive, Rab9 prom act 2.8µM*, ELG1 genotoxic 2.3µM* and NPC1 prom act 2.2µM*.
For Fc1ccccc1-c1nc(-c2ccncc2)no1 the results were FLuc modulator 8.5µM*, p53 reactivation 15%, Rab9 prom act 1.8µM*, ELG1 genotoxic inconclusive and NPC1 prom act 1.8µM*.
For COc1cccc(-c2cc(C(=O)Nc3cccnc3)c3ccccc3n2)c1 the results were FLuc modulator 27µM*, p53 reactivation -14%, Rab9 prom act 4%, ELG1 genotoxic -14% and NPC1 prom act 0%.
For CCOC(=O)CC(=O)CSc1nc(C)cc(C)c1C#N the results were FLuc modulator -16%, SMN2 splice up 17%, p53 reactivation 6%, Rab9 prom act -11%, ELG1 genotoxic -12% and NPC1 prom act -3%.
`COc1nc(Nc2ccc(C(C)C)cc2)nc(OC)n1` gave FLuc modulator inconclusive, SMN2 splice up inconclusive, p53 reactivation 7%, Rab9 prom act 20%, ELG1 genotoxic 16% and NPC1 prom act 25%.
`CCc1ccccc1NC(=O)c1cc2sccc2n1C` gave FLuc modulator inconclusive, SMN2 splice up 10%, p53 reactivation inconclusive, Rab9 prom act inconclusive, ELG1 genotoxic 3% and NPC1 prom act 1%.
`Cc1ccc(S(=O)(=O)NCc2ccccc2)cc1C(=O)NC1CCC(C)CC1` (stereo unspecified) gave FLuc modulator inconclusive, p53 reactivation 10%, Rab9 prom act 1.3µM*, ELG1 genotoxic inconclusive and NPC1 prom act inconclusive.
For Brc1ccc(-c2ncc3ccccn23)cc1 the results were FLuc modulator 13µM*, p53 reactivation inconclusive, Rab9 prom act 3.2µM*, ELG1 genotoxic inconclusive and NPC1 prom act 3.2µM*.
Screening O=C(NCc1cccs1)c1cc2c(s1)CCCC2 returned FLuc modulator 12µM*, SMN2 splice up 11µM*, p53 reactivation inconclusive, Rab9 prom act inconclusive, ELG1 genotoxic 21µM* and NPC1 prom act inconclusive.
Screening N/C(=N\OC(=O)c1ccccc1Cl)c1ccccn1 returned FLuc modulator 0.15µM*, SMN2 splice up inconclusive, p53 reactivation -6%, Rab9 prom act 0.63µM*, ELG1 genotoxic 0.52µM* and NPC1 prom act 0.35µM*.
For CCN(C(=O)CSc1nc2n[nH]c(C)c2c(=N)n1-c1cccc(OC)c1)c1cccc(C)c1 the results were FLuc modulator 2%.
`O=C(O)CCCCn1cnc2c(=S)nc[nH]c21` gave SMN2 splice up -6%[9.22 µM].
Nc1ccccc1SC1CC(=O)N(c2ccc3c(c2)OCCO3)C1=O (stereo unspecified) was read as FLuc modulator inconclusive, p53 reactivation 14%, Rab9 prom act 2.2µM*, ELG1 genotoxic 7% and NPC1 prom act inconclusive.
For Fc1ccccc1-c1csc(-c2cccnc2)n1 the results were FLuc modulator 15µM*, p53 reactivation inconclusive, Rab9 prom act inconclusive, ELG1 genotoxic inconclusive and NPC1 prom act inconclusive.
Screening COc1ccc(/C=N/Nc2cc(C)nc3ccc(OC)cc23)c(OC)c1 returned FLuc modulator 21µM*, p53 reactivation -167%, Rab9 prom act 3%, ELG1 genotoxic 18% and NPC1 prom act -2%.
`COc1ccc(-c2csc(N(CCCN(C)C)C(=O)c3ccccc3F)n2)cc1` gave FLuc modulator 1%, p53 reactivation 5%, Rab9 prom act -2%, ELG1 genotoxic 0% and NPC1 prom act -2%.
Screening CCN(CC)c1ccc(C(=O)OCC(=O)Nc2sccc2C#N)cc1 returned FLuc modulator 12µM*, SMN2 splice up 10µM*, p53 reactivation inconclusive, Rab9 prom act 2.8µM*, ELG1 genotoxic inconclusive and NPC1 prom act 3.2µM*.
For Nc1ccccc1C(=O)/C=C/c1ccc2c(c1)OCO2 the results were FLuc modulator 3.4µM*, SMN2 splice up inconclusive, p53 reactivation inconclusive, Rab9 prom act 3.2µM*, ELG1 genotoxic inconclusive and NPC1 prom act 3.2µM*.
`CCc1ccc(CNC(=O)COc2cc(=O)n(CC)c3ccccc23)cc1` gave FLuc modulator -8% and SMN2 splice up inconclusive.
CCCn1c(NC(=O)c2ccc(C)cc2)nc2ccccc21 was read as FLuc modulator -15%, SMN2 splice up inconclusive, p53 reactivation 10%, Rab9 prom act 30%, ELG1 genotoxic inconclusive and NPC1 prom act 19%.
CCc1ccc(C(=O)Nc2ccc(C)c(NS(C)(=O)=O)c2)cc1 was read as FLuc modulator 12µM*, p53 reactivation 5%, Rab9 prom act 13%, ELG1 genotoxic 1% and NPC1 prom act inconclusive.
CCN1CCN(Cc2ccccc2NC(=O)Nc2ccc(C)cc2)CC1 was read as FLuc modulator 24µM*, SMN2 splice up inconclusive, p53 reactivation 31%, Rab9 prom act 4µM*, ELG1 genotoxic 10µM* and NPC1 prom act inconclusive.
For COc1cc(C(=O)Nc2nc3ccccc3[nH]2)cc(OC)c1OC the results were FLuc modulator inconclusive, SMN2 splice up 15%, p53 reactivation 2%, Rab9 prom act -2%, ELG1 genotoxic -1% and NPC1 prom act 7%.
